# Test results reported in the supplement of paper PMC8728848.
# Shown is part of a subset that was picked to be rich in the strongest signals.
# B1: Morniga (Morus nigra) (protein)
# chain: MAGTSTNTQTTGTSQTVEVGLWGGPGGNAWDDGSYTGIREINLSHGDAIGAFSVIYDLNGQPFTGPTHPGNEPSFKTVKITLDFPNEFLVSVSGYTGVLPRLATGKDVIRSLTFKTNKKTYGPYGKEEGTPFSLPIENGLIVGFKGRSGFVVDAIGVHLS
# B2: PILRa (Homo sapiens), Q9UKJ1 (protein)
# chain: MGRPLLLPLLPLLLPPAFLQPSGSTGSGPSYLYGVTQPKHLSASMGGSVEIPFSFYYPWELATAPDVRISWRRGHFHRQSFYSTRPPSIHKDYVNRLFLNWTEGQKSGFLRISNLQKQDQSVYFCRVELDTRSSGRQQWQSIEGTKLSITQAVTTTTQRPSSMTTTWRLSSTTTTTGLRVTQGKRRSDSWHISLETAVGVAVAVTVLGIMILGLICLLRWRRRKGQQRTKATTPAREPFQNTEEPYENIRNEGQNTDPKLNPKDDGIVYASLALSSSTSPRAPPSHRPLKSPQNETLYSVLKA
# What was measured:
# Assay in all cases: glycan array binding signal (z-score within array); higher = stronger binding
# Details in all cases: glycan notation: IUPAC condensed, linker removed
# [1] = target: Neu5Ac(a2-3)Gal(b1-3)GlcNAc(b1-6)GalNAc
# Procedure, shortened: (§1)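 Glycan array data were curated from 3228 arrays in the Consortium for Functional Glycomics database and kept only where the protein sequence was available. Glycan names were converted to IUPAC-condensed notation, and columns mapping to the same glycan were averaged. The binding signal is a within-array Z-score, averaged across arrays of the same protein sequence at different concentrations or buffers and across linkers. Negative Z-scores can be read as non-binding.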
# [2] = target: Neu5Ac(a2-3)Gal(b1-4)GlcNAc(b1-2)Man(a1-3)[Neu5Ac(a2-6)Gal(b1-4)GlcNAc(b1-2)Man(a1-6)]Man(b1-4)GlcNAc(b1-4)GlcNAc
# Procedure, shortened: as §1
# [3] = target: Neu5Ac(a2-3)Gal(b1-4)GlcNAc(b1-3)Gal(b1-3)GlcNAc
# Procedure, shortened: as §1
# [4] = target: Neu5Ac(a2-3)Gal(b1-4)GlcNAc(b1-3)Gal(b1-4)GlcNAc(b1-3)Gal(b1-4)GlcNAc
# Procedure, shortened: as §1
# [5] = target: Neu5Ac(a2-6)Gal(b1-4)GlcNAc(b1-2)Man(a1-3)Man(b1-4)GlcNAc(b1-4)GlcNAc
# Procedure, shortened: as §1
# [6] = target: Neu5Ac(a2-6)Gal(b1-4)GlcNAc(b1-2)Man(a1-6)[Gal(b1-4)GlcNAc(b1-2)Man(a1-3)]Man(b1-4)GlcNAc(b1-4)GlcNAc
# Procedure, shortened: as §1
# [7] = target: Neu5Ac(a2-6)Gal(b1-4)GlcNAc(b1-2)Man(a1-6)[Man(a1-3)]Man(b1-4)GlcNAc(b1-4)GlcNAc
# Procedure, shortened: as §1
# [8] = target: Neu5Ac(a2-8)Neu5Ac(a2-8)Neu5Ac(a2-3)Gal(b1-4)Glc
# Procedure, shortened: as §1
# [9] = target: Fuc(a1-2)Gal(b1-3)GalNAc(b1-4)[Neu5Ac(a2-3)]Gal(b1-4)Glc
# Procedure, shortened: as §1
# [10] = target: Fuc(a1-2)Gal(b1-3)[Fuc(a1-4)]GlcNAc(b1-2)Man(a1-3)[Fuc(a1-2)Gal(b1-3)[Fuc(a1-4)]GlcNAc(b1-2)Man(a1-6)]Man(b1-4)GlcNAc(b1-4)GlcNAc
# Procedure, shortened: as §1
# [11] = target: Fuc(a1-2)Gal(b1-4)[Fuc(a1-3)]GlcNAc(b1-2)[Fuc(a1-2)Gal(b1-4)[Fuc(a1-3)]GlcNAc(b1-4)]Man(a1-3)[Fuc(a1-2)Gal(b1-4)[Fuc(a1-3)]GlcNAc(b1-2)Man(a1-6)]Man(b1-4)GlcNAc(b1-4)GlcNAc
# Procedure, shortened: as §1
# [12] = target: Fuc(a1-2)Gal(b1-4)[Fuc(a1-3)]GlcNAc(b1-3)GalNAc
# Procedure, shortened: as §1
# [13] = target: Fuc(a1-2)[Gal(a1-3)]Gal(b1-3)GlcNAc(b1-3)GalNAc
# Procedure, shortened: as §1
# [14] = target: Fuc(a1-2)[Gal(a1-3)]Gal(b1-4)[Fuc(a1-3)]GlcNAc(b1-3)GalNAc
# Procedure, shortened: as §1
# [15] = target: Fuc(a1-2)[GalNAc(a1-3)]Gal(b1-3)GalNAc(a1-3)[Fuc(a1-2)]Gal(b1-4)GlcNAc
# Procedure, shortened: as §1
# [16] = target: Fuc(a1-2)[GalNAc(a1-3)]Gal(b1-3)GlcNAc(b1-3)GalNAc
# Procedure, shortened: as §1
# [17] = target: Fuc(a1-2)[GalNAc(a1-3)]Gal(b1-4)GlcNAc(b1-3)GalNAc
# Procedure, shortened: as §1
# [18] = target: Fuc(a1-2)[GalNAc(a1-3)]Gal(b1-4)[Fuc(a1-3)]GlcNAc(b1-3)GalNAc
# Procedure, shortened: as §1
# [19] = target: Fuc(a1-3)[Gal(b1-4)]GlcNAc(b1-2)Man(a1-6)[Gal(b1-4)GlcNAc(b1-2)Man(a1-3)]Man(b1-4)GlcNAc(b1-4)GlcNAc
# Procedure, shortened: as §1
# [20] = target: Fuc(a1-3)[Gal3S(b1-4)]GlcNAc6S
# Procedure, shortened: as §1
# [21] = target: Fuc(a1-3)[GalNAc(b1-4)]GlcNAc
# Procedure, shortened: as §1
# [22] = target: Gal(a1-3)Gal(b1-3)GlcNAc(b1-2)Man(a1-3)[Gal(a1-3)Gal(b1-3)GlcNAc(b1-2)Man(a1-6)]Man(b1-4)GlcNAc(b1-4)GlcNAc
# Procedure, shortened: as §1
# [23] = target: Gal(b1-2)Gal
# Procedure, shortened: as §1
# [24] = target: Gal(b1-3)GlcNAc(b1-3)Gal(b1-3)GlcNAc
# Procedure, shortened: as §1
# [25] = target: Gal(b1-3)GlcNAc(b1-6)Gal(b1-4)GlcNAc
# Procedure, shortened: as §1
# [26] = target: Gal(b1-4)GlcNAc(b1-3)[GlcNAc(b1-6)]Gal(b1-4)GlcNAc
# Procedure, shortened: as §1
# [27] = target: Gal(b1-6)Gal
# Procedure, shortened: as §1
# [28] = target: Gal3S(b1-4)Glc6S
# Procedure, shortened: as §1
# [29] = target: Gal3S(b1-4)GlcNAc6S
# Procedure, shortened: as §1
# [30] = target: GalNAc(a1-3)GalNAc(a1-3)Gal(a1-4)Gal(b1-4)GlcNAc
# Procedure, shortened: as §1
# [31] = target: GalNAc(b1-3)Gal
# Procedure, shortened: as §1
# [32] = target: GalNAc(b1-3)Gal(a1-4)Gal(b1-4)GlcNAc(b1-3)Gal(b1-4)Glc
# Procedure, shortened: as §1
# [33] = target: GalNAc(b1-3)Gal(a1-6)Gal(b1-4)Glc
# Procedure, shortened: as §1
# [34] = target: GlcA(b1-3)GlcNAc
# Procedure, shortened: as §1
# [35] = target: GlcNAc(a1-3)Gal(b1-4)GlcNAc
# Procedure, shortened: as §1
# [36] = target: GlcNAc(b1-3)Gal(b1-4)GlcNAc(b1-3)Gal(b1-4)GlcNAc
# Procedure, shortened: as §1
# [37] = target: GlcNAc(b1-4)[GlcNAc(b1-6)]GalNAc
# Procedure, shortened: as §1
# [38] = target: Man(a1-2)Man(a1-3)Man
# Procedure, shortened: as §1
# [39] = target: Neu5Ac(a2-3)Gal
# Procedure, shortened: as §1
# [40] = target: Neu5Ac(a2-3)Gal(b1-3)GalNAc(b1-4)[Neu5Ac(a2-3)]Gal(b1-4)Glc
# Procedure, shortened: as §1
# [41] = target: Neu5Ac(a2-3)Gal(b1-3)GlcNAc
# Procedure, shortened: as §1
# [42] = target: Neu5Ac(a2-3)Gal(b1-3)GlcNAc(b1-3)Gal(b1-3)GlcNAc
# Procedure, shortened: as §1
# [43] = target: Neu5Ac(a2-3)Gal(b1-4)Glc
# Procedure, shortened: as §1
# [44] = target: Neu5Ac(a2-3)Gal(b1-4)GlcNAc(b1-3)Gal(b1-4)GlcNAc
# Procedure, shortened: as §1
# [45] = target: Neu5Ac(a2-3)Gal(b1-4)GlcNAc(b1-3)Gal(b1-4)[Fuc(a1-3)]GlcNAc
# Procedure, shortened: as §1
# [46] = target: Neu5Ac(a2-3)Gal(b1-4)[Fuc(a1-3)]GlcNAc6S
# Procedure, shortened: as §1
# [47] = target: Neu5Ac(a2-6)Gal(b1-4)GlcNAc(b1-2)Man(a1-3)[Man(a1-6)]Man(b1-4)GlcNAc(b1-4)GlcNAc
# Procedure, shortened: as §1
# [48] = target: Neu5Gc(a2-3)Gal(b1-4)[Fuc(a1-3)]GlcNAc
# Procedure, shortened: as §1
binder,measurement,setting,value
B1,glycan array binding signal (z-score),[1],-0.299
same,glycan array binding signal (z-score),[2],2.56
same,glycan array binding signal (z-score),[3],-0.325
same,glycan array binding signal (z-score),[4],-0.342
same,glycan array binding signal (z-score),[5],3.66
same,glycan array binding signal (z-score),[6],3.24
same,glycan array binding signal (z-score),[7],4.66
same,glycan array binding signal (z-score),[8],-0.334
B2,glycan array binding signal (z-score),[9],-0.102
same,glycan array binding signal (z-score),[10],4.38
same,glycan array binding signal (z-score),[11],4.02
same,glycan array binding signal (z-score),[12],5.45
same,glycan array binding signal (z-score),[13],0.023
same,glycan array binding signal (z-score),[14],3.41
same,glycan array binding signal (z-score),[15],-0.142
same,glycan array binding signal (z-score),[16],4.4
same,glycan array binding signal (z-score),[17],-0.194
same,glycan array binding signal (z-score),[18],9.37
same,glycan array binding signal (z-score),[19],-0.546
same,glycan array binding signal (z-score),[20],-0.051
same,glycan array binding signal (z-score),[21],-0.102
same,glycan array binding signal (z-score),[22],4.98
same,glycan array binding signal (z-score),[23],0.001
same,glycan array binding signal (z-score),[24],0.263
same,glycan array binding signal (z-score),[25],-0.136
same,glycan array binding signal (z-score),[26],-0.338
same,glycan array binding signal (z-score),[27],-0.177
same,glycan array binding signal (z-score),[28],0.618
same,glycan array binding signal (z-score),[29],-0.01
same,glycan array binding signal (z-score),[30],-0.27
same,glycan array binding signal (z-score),[31],0.508
same,glycan array binding signal (z-score),[32],-0.169
same,glycan array binding signal (z-score),[33],-0.215
same,glycan array binding signal (z-score),[34],6.02
same,glycan array binding signal (z-score),[35],0.089
same,glycan array binding signal (z-score),[36],-0.259
same,glycan array binding signal (z-score),[37],-0.213
same,glycan array binding signal (z-score),[38],-0.144
same,glycan array binding signal (z-score),[39],-0.314
same,glycan array binding signal (z-score),[40],-0.281
same,glycan array binding signal (z-score),[41],0.854
same,glycan array binding signal (z-score),[42],-0.15
same,glycan array binding signal (z-score),[43],-0.248
same,glycan array binding signal (z-score),[44],1.17
same,glycan array binding signal (z-score),[4],-0.327
same,glycan array binding signal (z-score),[45],-0.125
same,glycan array binding signal (z-score),[46],-0.092
same,glycan array binding signal (z-score),[47],-0.177
same,glycan array binding signal (z-score),[48],-0.343
